In the library only some 2.4% were active in any assay of this set; here they are far more common.
D2 PAM-1: positive allosteric modulators of human D2 dopamine receptor. P14416. DiscoveRx D2 beta-arrestin cells, luminescence, 90 min; 100% = 57 uM dopamine signal. potentiation, % (test concentration not listed). hit rate 0.23% among 360,000. AID 624464; in the data active = potentiation above about 50%
Target sequence (P14416 whole entry, looked up): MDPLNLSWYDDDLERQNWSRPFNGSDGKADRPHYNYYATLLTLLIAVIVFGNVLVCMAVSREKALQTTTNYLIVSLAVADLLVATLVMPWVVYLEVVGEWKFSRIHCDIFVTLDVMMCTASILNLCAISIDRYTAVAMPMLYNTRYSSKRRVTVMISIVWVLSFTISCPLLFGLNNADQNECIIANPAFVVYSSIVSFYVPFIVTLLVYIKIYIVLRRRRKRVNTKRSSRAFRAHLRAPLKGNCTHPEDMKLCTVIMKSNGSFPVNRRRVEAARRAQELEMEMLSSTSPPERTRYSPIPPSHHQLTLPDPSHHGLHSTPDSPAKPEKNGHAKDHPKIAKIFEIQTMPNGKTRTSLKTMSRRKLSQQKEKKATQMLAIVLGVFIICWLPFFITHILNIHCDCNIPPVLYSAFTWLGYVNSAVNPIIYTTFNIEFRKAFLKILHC
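PathHunter beta-arrestin assay in DiscoveRx D2 cells. Compounds were added with an EC20 of dopamine (50 nM final) for 90 min at 37 deg C. Luminescence was read 1 h after detection reagent, with 57 uM dopamine as the EC100 control.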
D2 ag-1: human D2 receptor agonism in beta-arrestin assay. P14416. DiscoveRx PathHunter D2 beta-arrestin, luminescence, 90 min; 100% = 57 uM dopamine signal. activation, % (concentration not given with the values). hit rate 0.084% among 360,000; in the data active = activation above about 40%
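DiscoveRx PathHunter D2 beta-arrestin cells (2,100/well) attached overnight, then compound-stimulated 90 min at 37 C in HBSS/10 mM HEPES/0.1% Tween-20 buffer; beta-galactosidase complementation read by luminescence after 1 h at ambient temperature. Dopamine 57 uM final (EC100) as control.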
D2 antagonist: D2 dopamine receptor (human) antagonism. P14416. HEK293 TREx D2 cells, calcium flux, dopamine EC80. inhibition, % at 10 µM. hit rate 2% among 340,000. AID 485344; in the data active = inhibition above about 30%; inactive = below that, where a call was filed; also: 0% is about no effect
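Measurement of antagonist activity uses fluorescent calcium dye in inducible HEK293 T-REx D2 cells: 10 s baseline, compound addition with 180 s read, EC80 dopamine addition with a further 180 s read.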
D2 PAM-2: positively modulates the human D2 dopamine receptor allosterically. potentiation, % at 10 µM. HEK293 T-REx D2, calcium flux, EC20 dopamine potentiation. hit rate 0.34% among 340,000;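 active = potentiation over 3 SD above the plate norm, cut at about 30% in these data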; also: 0% is about no effect
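Tetracycline-induced Hek293 Trex D2 cells, force-coupled to calcium, loaded with no-wash calcium dye. Compound added with 180 s kinetic read for agonism, then EC20 dopamine and a further 180 s read for potentiation.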
D2 ag-2: agonists of human D2 dopamine receptor; P14416; HEK293 T-REx D2 cells, calcium flux agonist mode; activation, % at 2 µM; hit rate 0.53% among 340,000;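 active = activation over 3 SD above normal in the single-dose calcium agonist read, cut at about 30% in these data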; also: 0% is about no effect
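Calcium-flux readout, 1 cycle/sec over 180 s following compound pin transfer, in inducible HEK293 Trex D2 cells (force-coupled); dopamine controls included. Positive calcium responses during this window marked compounds as potential agonists.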
An asterisk follows results filed as active; u = inconclusive; x = no result shown.

SMILES	D2 PAM-1	D2 ag-1	D2 antagonist	D2 PAM-2	D2 ag-2
COc1ccc(OC)c(CN2CCN(CCCc3ccccc3)C(CCO)C2)c1 (stereo not given)	-4.4	-1.9	69.1*	-34.5	0.8
O=C(CCNC(=O)c1ccccc1)NC1CCCc2ccccc21 (stereo not given)	0.0	2.1	-9.0	3.8	x
CN(C)S(=O)(=O)c1cc(NC(=O)CNCc2ccc(F)cc2)ccc1Cl	-26.5	1.0	43.8*	-26.2	0.0
COc1cc(OC)cc(C(=O)NCCSC2CCCCC2)c1	-17.9	0.1	14.5	-6.7	-1.3
Cc1cc(C)c2c(c1)[C@@H]1C=CC[C@@H]1[C@H](c1ccc(S(=O)(=O)N3CCOCC3)cc1)N2	-4.6	-1.6	35.0*	2.0	-0.2
N#Cc1c(NC(=O)CSc2nc(-c3ccco3)cc(C(F)(F)F)n2)sc2c1CCCC2	6.1	-0.3	-5.3	44.4*	0.1
O=C(NCCCN1CCC(Cc2ccccc2)CC1)c1ccc2nc(N3CCOCC3)sc2c1	-29.3	-6.2	48.0*	-19.6	-0.1
CC(C)(C)C1CCC(C(=O)Nc2ccc(N3CCOCC3)cc2N2CCOCC2)CC1 (stereo not given)	-4.7	-4.2	31.4*	-13.6	-0.1
O=C(CCCn1c(=O)c2cccn2c2ccccc21)Nc1cccc(Cl)c1	x	x	x	8.6	0.4
CCOc1ccc2[nH]c(=O)c(CN(CCO)C(c3nnnn3C3CCCCC3)C(C)C)cc2c1 (stereo not given)	8.8	2.4	34.8*	-5.2	0.3
COc1ccccc1C1CCN(Cc2ccc3ccccc3c2)CC1	-15.7	-1.7	85.1*	-31.9	-1.3
O=C(Nc1ccc(Cl)c([N+](=O)[O-])c1)ONC1=NCCCCC1	53.8*	u	x	x	x
COc1ccc(C(NC(=O)C2CCN(CCOc3ccc(F)cc3)CC2)c2cccs2)cc1 (stereo not given)	-16.7	-4.4	x	x	x
O=C(COC(=O)Cc1ccsc1)Nc1ccccc1	-2.4	1.3	1.4	5.6	-0.2
COc1ccccc1C(=O)NC1CCCc2ccccc21 (stereo not given)	-5.2	2.0	7.9	1.6	2.0
Cc1cc(C)c2c(n1)SCCN2C(=O)Nc1ccc(C(=O)Nc2cc(Cl)ccc2C)cc1	x	x	x	3.9	x
CCNC(=O)CC1C(=O)N(CC)C(=S)N1NC(=O)c1ccc(Cl)cc1 (stereo not given)	-7.5	-2.4	-7.9	1.5	0.2
COc1ccc(N2CCN(C(=O)c3nn(-c4ccc(C)cc4)c(=O)n(C)c3=O)CC2)cc1	x	x	x	0.0	0.4
Cc1ccc(NC(=O)CSc2ncc3c(n2)-c2ccccc2N(C)S3(=O)=O)c(Cl)c1	x	x	x	7.2	0.2
Cc1cc(C)cc(C(=O)NCC(=O)OCN2C(=O)c3ccccc3C2=O)c1	-8.3	-3.7	44.1*	-3.6	0.1
Nc1nc(Nc2ccccc2F)nc(N2CCCC2)c1[N+](=O)[O-]	0.2	-2.2	-7.2	6.6	0.3
O=C(C[n+]1ccccc1)N/N=C/c1cc(Br)cc(Br)c1O	-30.7	-7.5	31.7*	-32.0	2.1
O=C(Cn1c2[n+](c3ccc(C(F)(F)F)cc31)CCCCC2)Nc1ccc(Br)cc1	-8.9	-2.6	56.2*	-24.5	-0.1
Cc1ccccc1N1CCN(Cc2c[nH]c3ccccc23)CC1	-18.5	-3.5	39.9*	-18.8	0.5
CC12CN(Cc3ccccc3)CC(C)(CN(Cc3ccccc3)C1)C2=O	-8.4	0.9	-8.7	5.2	0.5
SMILES	D2 PAM-1	D2 ag-1	D2 antagonist	D2 PAM-2	D2 ag-2
COc1cc(C(=O)NCCC(=O)NC(C)CCc2ccccc2)cc(OC)c1OC (stereo not given)	-2.1	-3.7	-7.7	33.2*	-0.2
CCN1CCc2c(sc(NC(=O)Nc3ccc(Cl)c(Cl)c3)c2C(N)=O)C1	-16.1	7.4	72.5*	-13.3	109.4*
Cc1cc(F)c(F)c(C(=O)N2CCC(C)CC2)c1Cl	0.0	1.4	31.8*	-10.4	-0.5
Cc1cccc(C(=O)O/N=C(\N)Cc2ccc([N+](=O)[O-])cc2)c1	148.1*	u	15.7	5.7	0.4
Cc1ccc(C(=O)C2CCN(CC(=O)Nc3ccc(N(C)C)cc3)CC2)cc1	-18.9	-1.1	33.4*	-27.3	-0.1
COc1ccc(N2CCN(CCCNC(=O)c3cc4sccc4n3C)CC2)cc1	-21.7	4.4	40.3*	-27.1	38.1*
